Test [1] is described as follows: Cell Viability - LYMP2-025 (AID 976). Particulars: LYMP2-025 lymphoblastoid cell viability; series mostly up to 92.2 µM. The method in brief:
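Human lymphoblastoid LYMP2-025 cells, 2500/well, exposed 24 h at 37 C in complete medium in 1536-well qHTS. Viability as cellular ATP by CellTiter-Glo luminescence; AC50 from Hill fits of concentration-response data.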

A short description of test [2]: Cell Viability - LYMP2-002 (AID 977). The following applies: LYMP2-002 lymphoblastoid cell viability, qHTS; series mostly up to 92.2 µM. The method in brief:
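Luminescent ATP readout (CellTiter-Glo, 30 min room temperature) after 24 h compound exposure at 37 C of a human lymphoblastoid line, 2500 cells/well. AC50 values derived by standard Hill fitting of qHTS concentration-response data.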
Background: In qHTS, concentration-response curves come from the screen itself.

Test [3] is described as follows: Cell Viability - LYMP2-010 (AID 981).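 Note: cells exposed to compound for 24 hours at 37 °C; nearly all actives have a fitted effect of over 55% in size.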 Note: potency is the fitted concentration of half-maximal effect. Particulars: LYMP2-010 lymphoblastoid cell viability, qHTS; series mostly up to 92.2 µM. The method in brief: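 Human lymphoblastoid LYMP2-010 cells (2500/well) treated 24 h at 37 C in complete medium; viability read as intracellular ATP by CellTiter-Glo luminescence. AC50 from Hill fits of concentration-response data; tetraoctylammonium bromide positive control.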

Test [4] can be described thus: Cell Viability - LYMP2-019 (AID 973). Note: nearly all actives have a fitted effect of over 55% in size. Particulars: LYMP2-019 lymphoblastoid cell line viability; series mostly up to 92.2 µM. The method in brief:
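Human lymphoblastoid LYMP2-019 cells (2500/well) preincubated 5 h at 37 C, then treated 24 h at 37 C in complete medium. Viability by CellTiter-Glo ATP luminescence after 30 min at room temperature; AC50 from Hill fits.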

Test [5] in a line: Cell Viability - LYMP2-021 (AID 974).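 Note: compound exposure lasts 24 hours at 37 °C; nearly all actives have a fitted effect of over 55% in size.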 The following applies: LYMP2-021 lymphoblastoid cells viability; series mostly up to 92.2 µM. The method in brief: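 Human lymphoblastoid LYMP2-021 cells, 2500/well in complete medium, treated 24 hours at 37 C. Intracellular ATP by CellTiter-Glo luminescence (30 min, RT); AC50 from Hill fits of concentration-response.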
Test [6] in a line: Cell Viability - LYMP2-023 (AID 975).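 Note: cellular ATP measured by luciferase luminescence as viability proxy; cells exposed to compound for 24 hours at 37 °C; nearly all actives have a fitted effect of over 55% in size.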 The following applies: LYMP2-023 lymphoblastoid cell viability; series mostly up to 92.2 µM. The method in brief:
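LYMP2-023 human lymphoblastoid cells, 2500/well, preincubated 5 hr at 37 C, then compound-treated 24 hr at 37 C in complete medium. CellTiter-Glo luminescence (ATP) after 30 min at room temperature; AC50 from Hill-equation fits; tetraoctylammonium bromide positive control.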

Test [7] in a line: Cell Viability - LYMP2-006 (AID 978).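 Note: cells exposed to compound for 24 hours; nearly all actives have a fitted effect of over 60% in size.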 Particulars: LYMP2-006 lymphoblastoid cell viability, qHTS; series mostly up to 92.2 µM. The method, boiled down: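 Concentration-dependent loss of intracellular ATP in a human lymphoblastoid line after 24 hr treatment at 37 C was measured by CellTiter-Glo luminescence, with AC50 values obtained from standard Hill-equation modelling.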
A short description of test [8]: Cell Viability - LYMP2-007 (AID 979).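 Note: cells exposed to compound for 24 h before reading; nearly all actives have a fitted effect of over 60% in size.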 Particulars: LYMP2-007 lymphoblastoid cell viability; series mostly up to 92.2 µM. The method, boiled down: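 Human lymphoblastoid LYMP2-007 cells (2500/well) preincubated 5 h at 37 C, then treated 24 h at 37 C in complete medium. Viability by CellTiter-Glo ATP luminescence after 30 min at room temperature; AC50 from Hill fits.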

Test [9] can be described thus: Cell Viability - LYMP2-008 (AID 980). Note: nearly all actives have a fitted effect of over 60% in size. The following applies: LYMP2-008 lymphoblastoid cell viability, qHTS; series mostly up to 92.2 µM. The method, boiled down: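 LYMP2-008 lymphoblastoid cells (2500/well) plated 5 h, then treated 24 h at 37 C in complete medium. Viability read as intracellular ATP by CellTiter-Glo luminescence after 30 min at room temperature; AC50 from Hill fits.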

Test [10] can be described thus: Cell Viability - LYMP2-012 (AID 982). Particulars: LYMP2-012 lymphoblastoid cell viability qHTS; series mostly up to 92.2 µM.

Results filed as inconclusive are left out. Calls of active or inactive are those of the source. Calls come from the whole dose curve; as a rule, active = well fitted cell-killing curve with a large enough effect; inconclusive = small, poorly fitted or top-dose-only effect; inactive = flat fitted curve, though single readings scatter.

Take `Cn1cnc([N+](=O)[O-])c1Sc1ncnc2nc[nH]c12`: the outcome in test [1] and in [2] was inactive. In addition, in test [3], the Potency was 39.8 µM (active).

In the case of `NS(=O)(=O)c1cc2c(cc1Cl)NC=NS2(=O)=O`, the compound was called inactive in test [4], in test [5], in test [6], in [1], in test [2] and in test [7]. For the same compound, the result in test [8], in test [9] and in test [10] was inactive. The Potency result in test [3] was “inactive”.

Regarding `O=c1[nH]cnc2[nH]ncc12`, the call in [4], in test [5], in test [6], in test [2], in test [7] and in test [8] was inactive. Besides, the outcome in [9] and in test [10] was inactive. Further, the Potency result in test [3] is “inactive”.

Turning to `NC(=O)c1cnccn1`, the result in test [4], in test [5], in test [6], in test [1], in test [2] and in [7] was inactive. For the same compound, the result in [8], in test [9] and in [10] was inactive. Moreover, the Potency result in test [3] was “inactive”.

For the compound `CCCC(CCC)C(=O)O`, the compound was classed as inactive in test [4], in test [5], in test [6], in [1], in [2] and in test [7]. Further, the outcome in test [8], in test [9] and in test [10] was inactive. Moreover, the Potency entry in test [3] is “inactive”.

As to `NC(N)=NC(=O)c1nc(Cl)c(N)nc1N`, the compound was classed as inactive in [4], in test [5], in test [6], in test [1], in [2] and in [7]. Further, the outcome in test [8], in [9] and in [10] was inactive.

With `CC(=O)Oc1ccccc1C(=O)O`, the call in test [4], in test [5], in [6], in test [1], in test [2] and in test [7] was inactive. Besides, the compound was called inactive in [8], in test [9] and in [10]. Moreover, the Potency entry in test [3] is “inactive”.

These data come from PubChem BioAssay (NCATS).
